In PubChem BioAssay (NCATS):
Several values for one entry are separate records, joined by “and”; a condition that tells them apart may be missing. Identical values can stand only once. Records with an inconclusive call do not appear. A call without a number means that no potency is given here. A number with no mark means an inactive call. Activity calls are given as the source filed them. Calls come from the whole dose curve; as a rule, active = well fitted curve in the direction sought with a large enough effect; inconclusive = small, poorly fitted or top-dose-only effect, or another doubt; inactive = no such curve, though single readings can be large; an effect the other way counts as inactive or inconclusive.

How the values were obtained:
[1] = Viability qHTS for spleen associated tyrosine kinase inhibitor (SYKi) naive MV4-11 cells (AID 1963823); note: nearly all actives have a fitted effect of over 40% in size
Outline: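 Read-out: CellTiter-Glo luminescence. Exposure: 72 hr, 37 C, 5% CO2, 95% humidity. Cells: MV4-11 without SYK inhibitor history, 500/well, qHTS format.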

[2] = Viability qHTS for spleen associated tyrosine kinase inhibitor (SYKi) drug resistant MV4-11 cells (AID 1963824); note: nearly all actives have a fitted effect of over 35% in size
Outline: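 SYK inhibitor-resistant MV4-11 AML cells, 500 per well, added to predispensed compounds and incubated 72 hr at 37 C, 5% CO2. Viability measured by CellTiter-Glo luminescence after 10 min at room temperature.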

[3] = Quantitative highthroughput screen to assess conditional lethalithy of NOMO1 cells grown in RPMI1640 with untreated serum (RPMI+s) (AID 1963876); note: nearly all actives have a fitted effect of over 35% in size
Outline: (§1)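 Each medium arm—HPLM with 10% dialyzed FBS, or RPMI1640 with 5 mM glucose and 10% untreated or dialyzed FBS—was screened against an 11-point, 3-fold compound titration for 48 h at 37 °C, with CellTiter-Glo luminescence as endpoint.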

[4] = Quantitative highthroughput screen to assess conditional lethalithy of NOMO1 cells grown in RPMI1640 with dialyzed fetal bovine serum (RPMI+ds) (AID 1963877); note: nearly all actives have a fitted effect of over 30% in size; for Viability: series mostly up to about 46 µM
Outline: as §1

[5] = Quantitative highthroughput screen to assess conditional lethalithy of NOMO1 cells grown in Human Plasma-Like Medium with dialyzed fetal bovine serum (HPLM+ds) (AID 1963878); note: nearly all actives have a fitted effect of over 35% in size
Outline: as §1

[6] = Quantitative highthroughput screen to assess conditional lethalithy of P12 Ichikawa cells grown in Human Plasma-Like Medium with dialyzed fetal bovine serum (HPLM+ds) (AID 1963879); settings: Potency: viability; note: nearly all actives have a fitted effect of over 35% in size; for Viability: series mostly up to about 46 µM
Outline: as §1

[7] = Quantitative highthroughput screen to assess conditional lethalithy of P12 Ichikawa cells grown in RPMI1640 with dialyzed fetal bovine serum (RPMI+ds) (AID 1963880); settings: Potency: P12-Ichikawa viability; note: nearly all actives have a fitted effect of over 35% in size
Outline: as §1

[8] = Quantitative highthroughput screen to assess conditional lethalithy of SEM cells grown in Human Plasma-Like Medium with dialyzed fetal bovine serum (HPLM+ds) (AID 1963882); note: nearly all actives have a fitted effect of over 35% in size; for Viability: series mostly up to about 46 µM
Outline: as §1

[9] = Quantitative highthroughput screen to assess conditional lethalithy of SEM cells grown in RPMI1640 with unreated serum (RPMI+s) (AID 1963883); note: nearly all actives have a fitted effect of over 35% in size
Outline: as §1

[10] = Quantitative highthroughput screen to assess conditional lethalithy of SEM cells grown in RPMI1640 with dialyzed fetal bovine serum (RPMI+ds) (AID 1963884); note: nearly all actives have a fitted effect of over 35% in size; for Viability: series mostly up to about 46 µM
Outline: as §1

[11] = Cellular viability qHTS for adrenocortical cancer (ACC) cell line SW-13 (AID 1963989); settings: SW-13 ACC cells viability, CellTiter-Glo, 48 h; activity (max response): active compounds read low; note: nearly all actives have a fitted effect of over 65% in size;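 for activity (max response): cells grown in serum-free medium with ITS supplement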
Outline: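 Viability was read as CellTiter-Glo luminescence after 48 h compound treatment (up to 46 uM final) of SW-13 cells grown serum-free; titration curves were fit with a four-parameter logistic model to give IC50 and efficacy.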

[12] = Cellular viability qHTS for adrenocortical cancer (ACC) cell line NCI-H295R (AID 1963990); note: nearly all actives have a fitted effect of over 60% in size
Outline: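 CellTiter-Glo ATP luminescence, read 48 h after compound addition, measured viability of NCI-H295R adrenocortical cells grown serum-free with ITS. Final concentrations spanned up to 46 uM. Data normalized to DMSO and doxorubicin, fitted for IC50 and maximal response.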

[13] = Quantitative highthroughput screen to assess conditional lethalithy of P12 Ichikawa cells grown in RPMI1640 with untreated serum (RPMI+s) (AID 1963881); settings: Potency: viability; note: nearly all actives have a fitted effect of over 35% in size; for Viability: series mostly up to about 46 µM
Outline: as §1
Potency is the fitted concentration of half-maximal effect.

| Structure (SMILES) | Potency [1] | Potency [2] | Potency [3] | Potency [4] | Potency [5] | Potency [6] | Potency [7] | Potency [8] | Potency [9] | Potency [10] | Potency [11] | Potency [12] | viability (% of control) [1] | viability, % of control [2] | Potency [13] | activity (max response) [11] | activity change, negative = viability loss [12] |
| --- | --- | --- | --- | --- | --- | --- | --- | --- | --- | --- | --- | --- | --- | --- | --- | --- | --- |
| CC(C)C[C@H](NC(=O)[C@@H](NC(=O)c1cccc(-c2ccccc2)n1)[C@@H](C)O)B(O)O | 14.6 nM (active) and 25.7 nM (active) | 0.0204 µM (active) | 0.0743 µM (active) | 0.105 µM (active) | 0.0662 µM (active) | 0.0526 µM (active) | 0.059 µM (active) | 0.0148 µM (active) | 0.0132 µM (active) | 0.0148 µM (active) | 285 nM (active) | 0.18 µM (active) |  |  |  |  |  |
| COc1ccc(-c2nc3ccc(C4=NNC(=O)CC4C)cc3[nH]2)cc1 (centres undefined) | 18.6 µM (active) | 11.8 µM (active) | inactive | inactive | inactive | inactive | inactive |  |  | inactive | 18.4 µM (active) and 20 µM (active) | 6.51 µM (active) and 14.1 µM (active) |  |  |  |  |  |
| CN[C@@H](C)[C@H]1[C@H](O)C[C@@]2(C)[C@@H]3CC[C@H]4C(C)(C)[C@@H](NC)CC[C@@]45C[C@@]35CC[C@]12C |  |  | inactive | inactive | inactive | inactive |  |  | inactive | inactive |  |  | 79.2% [at 9.25 µM] | 80.2% [at 9.25 µM] | inactive | -3.37% | -14.8% [at 9.17 µM] |
| NC[C@H](O)c1ccc(O)c(O)c1 | inactive | inactive | inactive | inactive | inactive | inactive |  | inactive | inactive | inactive |  | inactive |  |  | inactive | -12.7% and 7.51% |  |
| CC[C@@H]([C@H](C)O)n1ncn(-c2ccc(N3CCN(c4ccc(OCC5CO[C@@](Cn6cncn6)(c6ccc(F)cc6F)C5)cc4)CC3)cc2)c1=O (some centres undefined) | 5.9 µM (active) | 4.17 µM (active) | inactive | inactive | inactive | inactive |  |  | inactive | inactive |  | inactive |  |  | inactive | -5.54% |  |
| CCc1cc(C(N)=S)ccn1 | inactive | inactive | inactive | inactive | inactive | 14.8 µM (active) | 8.33 µM (active) |  | 8.33 µM (active) | 7.43 µM (active) |  | inactive |  |  |  | 3.73% and -4.72% |  |
| CCC(C)SSc1ncc[nH]1 (centres undefined) | 9.34 µM (active) | 8.33 µM (active) | 18.7 µM (active) | 23.5 µM (active) | 14.8 µM (active) | 18.7 µM (active) | 13.2 µM (active) |  |  |  |  | 20 µM (active) |  |  | 18.7 µM (active) |  |  |
| C[Se]CCC(N)C(=O)O (centres undefined) | inactive | inactive | inactive | inactive | inactive | inactive | inactive |  |  |  |  | inactive |  |  | inactive | -4.29% |  |
| CCN(CC)C(=S)SSC(=S)N(CC)CC | 1.57 µM (active) | 1.4 µM (active) and 5.31 µM (active) and 833 nM (active) | 2.96 µM (active) | 2.96 µM (active) | 3.32 µM (active) | 2.96 µM (active) |  |  | 1.05 µM (active) | 0.662 µM (active) | 16.4 µM (active) and 25.1 µM (active) | 44.7 µM (active) |  |  | 2.96 µM (active) |  |  |
| COc1ccc2cccc(CCNC(C)=O)c2c1 | inactive | inactive | inactive | inactive | inactive | inactive | inactive |  |  |  |  | inactive |  |  | inactive | 13% |  |
| Cc1ccc2c(=O)c3cccc(CC(=O)O)c3oc2c1C | 2.95 µM (active) | 0.934 µM (active) | inactive | inactive | inactive | inactive | inactive |  |  |  |  | inactive |  |  | inactive | -13.4% |  |
| CC(=O)Oc1ccccc1C(=O)O | inactive | inactive | inactive | inactive | inactive | inactive |  | inactive | inactive | inactive |  | inactive |  |  | inactive | 9.69% and -6.24% |  |
| OCc1ccc(-c2ccc(-c3ccc(CO)s3)o2)s1 | 1.18 µM (active) | 0.833 µM (active) | inactive | inactive | inactive | inactive |  | inactive | inactive |  |  | 28.2 µM (active) |  |  | inactive | -9.77% |  |
| CN1C(=O)C(Cc2c[nH]c3ccccc23)NC1=S (centres undefined) | inactive | 8.33 µM (active) | inactive | inactive | inactive | inactive | inactive |  |  |  |  | inactive |  |  | inactive |  |  |
| NC(=O)Cc1cccc(C(=O)c2ccccc2)c1N | inactive | inactive | inactive | inactive | inactive |  | inactive |  |  |  |  |  |  |  | inactive | 0.0063% |  |
| CN1CC(=O)NC1=NC(=O)Nc1cccc(Cl)c1 | inactive | inactive | inactive | inactive | inactive |  | inactive | inactive | inactive | inactive |  | inactive |  |  | inactive | -5.87% |  |
